{"source": "PubChem BioAssay AID739", "about": "(SRMLSC, 2007)", "note": "Screen size: about 98,000 compounds; about 880 (0.9%) were called active. Cut-off read from the data, not from the text of the source: active = inhibition above about 30%; inactive = the rest. Many of the other results were omitted from the sample, so actives are more common in it than they were.", "data": [{"assay": "phenotypic screen on post-Golgi transport, primary screen (AID 739);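 note: yeast cells grown in 1536-well plates; yeast grown about 18 h at 30C before absorbance read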", "conditions": "post-Golgi transport phenotypic cell assay; at 10 µM; hits give high values", "values": [{"smiles": "CC(=O)NNc1cc(=O)c2c(=O)n(C)c(=O)n(C)c2[nH]1", "inhibition": "9.45% (inactive)"}, {"smiles": "Cc1cc(C)cc(OCC(=O)Nc2nc3ccc([N+](=O)[O-])cc3s2)c1", "inhibition": "-4.35% (inactive)"}, {"smiles": "Cc1nn(C)c(Oc2ccc(Cl)cc2)c1C=O", "inhibition": "-3.55% (inactive)"}, {"smiles": "O=C(Nc1nnc(-c2ccc(Cl)cc2)o1)c1ccccc1Br", "inhibition": "78.2% (active)"}, {"smiles": "Cc1ccc(C(=O)c2c(NC(=O)c3ccncc3)sc3c2CCCC3)cc1", "inhibition": "97.2% (active)"}, {"smiles": "Cc1ccc(C(=O)NNC(=O)OC(C)(C)C)c(Cl)c1", "inhibition": "-3.13% (inactive)"}, {"smiles": "CCCc1noc2c1/C(=N\\O)CCC2", "inhibition": "13.6% (inactive)"}, {"smiles": "COc1ccc2c(c1)CCc1c(C(=O)Nc3c(C)n(C)n(-c4ccccc4)c3=O)noc1-2", "inhibition": "3.19% (inactive)"}, {"smiles": "COc1ccc(/C=C2/S/C(=N/N=C3\\CC4CCC3(C)C4(C)C)NC2=O)cc1", "note": "(configuration not stated)", "inhibition": "-0.32% (inactive)"}, {"smiles": "C=CCCC(=O)Nc1nc(C)c(-c2csc(Nc3ccc(Cl)cc3)n2)s1", "inhibition": "12.8% (inactive)"}, {"smiles": "CC(NC(=O)CSc1nc2c(cc1C#N)CN(C)CC2)c1ccccc1", "note": "(configuration not stated)", "inhibition": "60.2% (active)"}, {"smiles": "CCCOn1c(-n2nc(C)cc2C)nc2ccccc2c1=O", "inhibition": "2.91% (inactive)"}, {"smiles": "CC(CNC(=O)c1ccc(Br)o1)NC(=O)c1ccc(Br)o1", "note": "(configuration not stated)", "inhibition": "36.5% (active)"}, {"smiles": "O=S(=O)(c1ccc(F)cc1)n1ccc(-c2cnc(-c3ccccc3)s2)n1", "inhibition": "-10% (inactive)"}, {"smiles": "COc1cc(SC)ccc1C(=O)NCCOc1ccccc1Cl", "inhibition": "4.48% (inactive)"}, {"smiles": "N#Cc1nc(-c2ccc(OCc3ccccc3)cc2)oc1NCCCN1CCOCC1", "inhibition": "5.49% (inactive)"}, {"smiles": "CCOC(=O)c1cc2c(ccn2C)n1CC(=O)N1CCC(C)CC1", "inhibition": "1.25% (inactive)"}, {"smiles": "COc1ccc(CCNS(=O)(=O)c2ccc(Cl)s2)cc1OC", "inhibition": "-1.32% (inactive)"}, {"smiles": "Fc1ccc(-n2c(Cc3ccccc3)nnc2SCc2nc(-c3ccc(Cl)cc3)no2)cc1", "inhibition": "-6.61% (inactive)"}, {"smiles": "COC(=O)c1ccc(CSc2nnc(NC(C)C)s2)cc1", "inhibition": "36.2% (active)"}, {"smiles": "COc1ccc(NC(=O)Nc2ccc3nsnc3c2)cc1", "inhibition": "-0.7% (inactive)"}, {"smiles": "O=C(CCCCCn1c(=O)[nH]c2ccccc2c1=O)NCCc1c[nH]c2ccccc12", "inhibition": "-3.35% (inactive)"}, {"smiles": "COc1ccc(C2CC(=O)Nc3cc(C)c(C)cc32)c(OC)c1OC", "note": "(configuration not stated)", "inhibition": "11.7% (inactive)"}, {"smiles": "CCn1c(/C=C/c2ccc([N+](=O)[O-])o2)nc2ccccc2c1=O", "inhibition": "76.6% (active)"}, {"smiles": "COC(=O)c1ccc(CSc2nncn2C)cc1", "inhibition": "1.45% (inactive)"}, {"smiles": "O=C(Nc1ccccc1)OCc1cc(-c2ccc(Cl)cc2)on1", "inhibition": "-5.71% (inactive)"}, {"smiles": "COC(=O)C(C(=O)Nc1cccc(C)n1)C1CCCCCC1", "note": "(configuration not stated)", "inhibition": "-2.06% (inactive)"}]}]}
